Hits are enriched below; roughly 1.2% of the tested compounds scored in any of these assays.
RN4220 kill = kills Staphylococcus aureus RN4220. S. aureus RN4220 growth, OD600, 16 h. inhibition, % (no concentration beside the values). 330,000 tested, 0.33% active. AID 1259311; in the data active = inhibition above about 85%
PrP 5UTR inh = inhibition of PrP 5' UTR reporter expression | AID 488862 | inhibition, % (concentration not given with the values) | 340,000 tested, 0.35% active | cell-based PrP 5' UTR mRNA reporter, plate reader; in the data active = inhibition above about 52%
PfHsp40 rescue = restores yeast growth despite PfHsp40 toxicity. S. cerevisiae expressing PfHsp40, growth rescue, ATP luminescence. growth rescue, % at 12.5 µM. 340,000 tested, 0.68% active. AID 504582; in the data active = growth rescue above about 28%, passing the limit was not always enough; inconclusive = no clear call, values can overlap the other calls;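 note: yeast W303a lacking pdr1 and pdr3 grown in galactose medium; growth measured after three days at 30 °C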
ugtP null kill = kills S. aureus RN4220 lacking UgtP; S. aureus RN4220 ugtP deletion, OD600 growth, 16 h; growth inhibition, % (test concentration not listed); 330,000 tested, 0.54% active; AID 1259309; in the data active = growth inhibition above about 68%
TcdB inh = blocks C. difficile toxin B glycohydrolase activity; P18177; TcdB glycohydrolase enzymatic assay, plate reader; inhibition, % at 9.99 µM; 350,000 tested, 0.24% active; AID 652162; in the data active = inhibition above about 10%
Target sequence (P18177 whole entry, looked up): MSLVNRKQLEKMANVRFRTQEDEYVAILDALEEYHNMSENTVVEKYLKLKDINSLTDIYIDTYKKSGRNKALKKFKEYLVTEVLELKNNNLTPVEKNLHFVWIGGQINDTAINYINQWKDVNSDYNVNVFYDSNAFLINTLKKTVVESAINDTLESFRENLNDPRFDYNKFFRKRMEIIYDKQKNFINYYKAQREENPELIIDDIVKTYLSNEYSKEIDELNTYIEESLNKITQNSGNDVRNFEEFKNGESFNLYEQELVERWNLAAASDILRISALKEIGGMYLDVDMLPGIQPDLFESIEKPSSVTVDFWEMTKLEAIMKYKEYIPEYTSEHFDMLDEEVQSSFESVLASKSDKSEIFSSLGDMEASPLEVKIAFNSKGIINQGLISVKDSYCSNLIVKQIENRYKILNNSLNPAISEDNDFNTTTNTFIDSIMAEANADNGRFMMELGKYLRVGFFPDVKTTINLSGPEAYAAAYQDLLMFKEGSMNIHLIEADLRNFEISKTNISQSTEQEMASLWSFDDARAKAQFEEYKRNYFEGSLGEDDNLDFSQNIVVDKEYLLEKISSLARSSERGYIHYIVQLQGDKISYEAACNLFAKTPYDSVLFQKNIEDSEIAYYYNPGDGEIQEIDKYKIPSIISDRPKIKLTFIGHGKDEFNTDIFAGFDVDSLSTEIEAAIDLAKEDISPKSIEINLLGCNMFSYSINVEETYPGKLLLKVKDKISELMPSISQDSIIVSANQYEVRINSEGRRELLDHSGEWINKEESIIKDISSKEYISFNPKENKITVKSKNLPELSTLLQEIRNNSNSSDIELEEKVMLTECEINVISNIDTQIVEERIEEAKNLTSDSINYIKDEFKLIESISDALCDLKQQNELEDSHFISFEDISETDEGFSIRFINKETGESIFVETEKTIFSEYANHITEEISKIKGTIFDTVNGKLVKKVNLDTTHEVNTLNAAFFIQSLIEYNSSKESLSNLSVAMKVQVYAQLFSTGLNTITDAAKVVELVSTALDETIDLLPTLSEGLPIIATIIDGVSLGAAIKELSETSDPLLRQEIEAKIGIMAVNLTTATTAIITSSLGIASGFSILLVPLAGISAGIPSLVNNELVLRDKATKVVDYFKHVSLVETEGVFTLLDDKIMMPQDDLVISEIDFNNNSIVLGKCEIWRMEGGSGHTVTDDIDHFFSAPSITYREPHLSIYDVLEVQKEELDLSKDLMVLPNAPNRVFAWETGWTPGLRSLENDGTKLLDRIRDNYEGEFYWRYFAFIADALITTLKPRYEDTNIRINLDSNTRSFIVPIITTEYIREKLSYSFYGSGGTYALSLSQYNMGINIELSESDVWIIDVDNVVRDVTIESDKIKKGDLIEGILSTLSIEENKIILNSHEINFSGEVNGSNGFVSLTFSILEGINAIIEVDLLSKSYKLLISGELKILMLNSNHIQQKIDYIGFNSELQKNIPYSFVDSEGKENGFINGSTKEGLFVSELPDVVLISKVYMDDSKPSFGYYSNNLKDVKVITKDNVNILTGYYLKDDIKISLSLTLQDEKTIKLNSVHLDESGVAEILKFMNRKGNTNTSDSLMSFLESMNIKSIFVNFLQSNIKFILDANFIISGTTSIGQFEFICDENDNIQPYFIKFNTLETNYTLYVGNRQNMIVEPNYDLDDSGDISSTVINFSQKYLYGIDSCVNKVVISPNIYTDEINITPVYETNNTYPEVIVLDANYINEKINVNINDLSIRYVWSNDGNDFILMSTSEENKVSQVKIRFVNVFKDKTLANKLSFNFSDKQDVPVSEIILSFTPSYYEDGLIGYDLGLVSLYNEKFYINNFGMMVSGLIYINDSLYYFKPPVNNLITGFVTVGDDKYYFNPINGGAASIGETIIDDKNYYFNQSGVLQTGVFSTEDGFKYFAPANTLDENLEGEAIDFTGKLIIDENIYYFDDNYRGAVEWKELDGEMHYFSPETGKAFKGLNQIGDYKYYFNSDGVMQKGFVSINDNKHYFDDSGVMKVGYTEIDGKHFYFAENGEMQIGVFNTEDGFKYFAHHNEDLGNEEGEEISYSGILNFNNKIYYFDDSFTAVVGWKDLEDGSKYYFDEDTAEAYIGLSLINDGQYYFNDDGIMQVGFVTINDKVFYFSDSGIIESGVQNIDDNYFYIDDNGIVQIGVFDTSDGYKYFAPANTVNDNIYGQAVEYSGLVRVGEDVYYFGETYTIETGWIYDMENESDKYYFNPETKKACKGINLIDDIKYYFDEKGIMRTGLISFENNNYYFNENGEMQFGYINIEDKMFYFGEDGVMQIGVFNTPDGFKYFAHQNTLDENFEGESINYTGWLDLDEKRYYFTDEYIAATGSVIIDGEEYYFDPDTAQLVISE
PrP 5UTR single = prion 5' UTR mRNA inhibition, cherry-pick retest | AID 504592 | 1,100 tested, 48% active | inhibition, % at 2.5 µM | cell-based prion protein 5' UTR reporter, plate reader | shares compounds with PrP 5UTR inh; in the data active = inhibition above about 54%; inconclusive = no clear call, values can overlap the other calls
Large screens that a line does not name were inactive (follow-up assays come after a bar, where shown).

CC(=O)C1CCC2(O)C3CCC4=CC(=O)CCC4(C)C3CCC12C (stereo not drawn)	none
CCOP(=O)(OCC)c1nc(-c2cccc3ccccc23)oc1N1CCCCC1	PrP 5UTR inh 71.9 | PrP 5UTR single inactive
CCc1noc(C)c1C(=O)N(C)CC(=O)Nc1cccc(OC)c1	PrP 5UTR inh 89 | PrP 5UTR single inactive
O=C(NN=Cc1ccccc1Cl)c1[nH]c2ccc(Br)cc2c1-c1ccccc1	none (no result: PrP 5UTR inh, PfHsp40 rescue, TcdB inh)
COCC(=O)Nc1ccc2c(c1)C(=O)N(C)C[C@H](OC)[C@@H](C)CN(C(=O)CC1CC1)[C@@H](C)CO2	none (no result: RN4220 kill, PrP 5UTR inh, PfHsp40 rescue, ugtP null kill)
O=C(NCc1ccc2c(c1)OCO2)C1CCCN(S(=O)(=O)c2cccc3cccnc23)C1 (stereo not drawn)	PrP 5UTR inh 77.7 | PrP 5UTR single inconclusive
COc1cc(C2c3cc4c(cc3C(O)C3COC(=O)C23)OCO4)cc(OC)c1O[Si](C)(C)C(C)(C)C (stereo not drawn)	none (no result: PrP 5UTR inh, PfHsp40 rescue, TcdB inh)
CSC1SCC2C(=O)N(C)C(C(C)C)C(=O)OCC(NC(=O)c3cnc4ccccc4n3)C(=O)NC(C)C(=O)N(C)C1C(=O)N(C)C(C(C)C)C(=O)OCC(NC(=O)c1cnc3ccccc3n1)C(=O)NC(C)C(=O)N2C (stereo not drawn)	PrP 5UTR inh 92 (no result: RN4220 kill, ugtP null kill) | PrP 5UTR single 93
CN1C(=O)c2cc(NS(=O)(=O)c3cccc(F)c3)ccc2OC[C@@H]2O[C@H](CC(=O)N3CCc4ccccc4C3)CC[C@H]21	none (no result: RN4220 kill, PrP 5UTR inh, PfHsp40 rescue, ugtP null kill)
Cc1ccccc1-c1cnc2c(c1)C(=O)N([C@H](C)CO)C[C@@H](C)[C@H](CN(C)C(=O)CC1CC1)O2	none (no result: RN4220 kill, PrP 5UTR inh, PfHsp40 rescue, ugtP null kill)
CC(C)NC(=O)NCC[C@@H]1CC[C@@H](NS(=O)(=O)c2ccc(-c3ccccc3)cc2)[C@@H](CO)O1	none (no result: RN4220 kill, PrP 5UTR inh, PfHsp40 rescue, ugtP null kill)
O=C(CSc1nnc(-c2ccc(Br)cc2)o1)Nc1cccc(C(=O)O)c1	PrP 5UTR inh 71.4 | PrP 5UTR single 79.6
O=C(OCCNC(=O)c1cc2ccccc2oc1=O)c1cccnc1	PrP 5UTR inh 65.8 (no result: TcdB inh) | PrP 5UTR single inactive
COc1ccc(C(=O)CC(=O)c2ccc(C(C)(C)C)cc2)cc1	PrP 5UTR inh 57 (no result: RN4220 kill, ugtP null kill) | PrP 5UTR single inactive
O=C(Nc1cccc(S(=O)(=O)N2CCOCC2)c1)c1cnn2c(C(F)F)cc(-c3ccccc3)nc12	PrP 5UTR inh 79.5 | PrP 5UTR single inactive
C[C@H]1CN([C@@H](C)CO)C(=O)Cc2cc(NC(=O)Nc3cccc4ccccc34)ccc2O[C@@H]1CN(C)C(=O)Nc1ccccc1	none (no result: RN4220 kill, PrP 5UTR inh, PfHsp40 rescue, ugtP null kill)
OC[C@@H](O)[C@H](O)C(C=NNc1ccccc1)=NNc1ccccc1	none (no result: PrP 5UTR inh, PfHsp40 rescue, TcdB inh)
CO[C@@H]1CN(C)C(=O)c2cccc(C#N)c2OC[C@H]2O[C@@H](CC[C@H]2OC)CCN(C)C(=O)[C@H]1C	none (no result: RN4220 kill, PrP 5UTR inh, PfHsp40 rescue, ugtP null kill)
COc1cc(/C=C/CN2CCN(Cc3ccc(C)o3)C(CCO)C2)ccc1O (stereo not drawn)	PrP 5UTR inh 55 | PrP 5UTR single inconclusive
Cc1ccc2c(n1)CC(C)(C)CC2=NO	none (no result: PrP 5UTR inh, PfHsp40 rescue, TcdB inh)
O=C(O)CCn1cc(C=C2C(=O)NC(=S)NC2=O)c(-c2cc3ccccc3oc2=O)n1	none
COc1ccc(CN(C)C[C@@H]2OCCCC[C@H](C)Oc3ccc(NC(=O)NC(C)C)cc3C(=O)N([C@H](C)CO)C[C@H]2C)cc1	none (no result: RN4220 kill, PrP 5UTR inh, PfHsp40 rescue, ugtP null kill)
CP(=O)(Nc1ccccc1)C(Cl)(Cl)Cl (stereo not drawn)	none
COc1cc([C@@H]2c3cc4c(cc3[C@H](O)[C@H]3COC(=O)[C@H]23)OCO4)cc(OC)c1OC	PrP 5UTR inh 67 (no result: RN4220 kill, ugtP null kill) | PrP 5UTR single 85
C#C[C@]1(O)CC[C@H]2[C@@H]3CCc4cc(OC)ccc4[C@H]3CC[C@@]21C	none (no result: RN4220 kill, ugtP null kill)
CCCCCN1C=CC(=C2C(=O)c3ccccc3C2=O)C=C1	PrP 5UTR inh 89.3 | PrP 5UTR single 89.2
CCOc1ccc(-c2cc(C)[n+](CCO)c(-c3ccc(OCC)cc3)c2)cc1	none
CC(C)c1ccc2oc(-c3cc(N)ccc3O)nc2c1	PrP 5UTR inh 63.3 (no result: TcdB inh) | PrP 5UTR single inactive
O=C(CCN1CCCCC1)NCC[C@H]1CC[C@H](NC(=O)C2CCCCC2)[C@@H](CO)O1	none (no result: RN4220 kill, PrP 5UTR inh, PfHsp40 rescue, ugtP null kill)
C[C@@H]1O[C@@H](O[C@@H]2C=C3CC[C@@H]4C(CC[C@]5(C)[C@@H](c6ccc(=O)oc6)CC[C@]45O)[C@@]3(C)CC2)[C@H](O)[C@H](O)[C@H]1O (stereo partly drawn)	PrP 5UTR inh 94 (no result: RN4220 kill, ugtP null kill) | PrP 5UTR single 90
Cc1ccc(-c2nnc(SCC(=O)Nc3ccccc3F)o2)cc1	PrP 5UTR inh 88.9 | PrP 5UTR single 88.2
CCN(CC)S(=O)(=O)c1ccc(N2CCOCC2)c(NC(=O)c2cc(-c3ccccn3)nc3ccccc23)c1	PrP 5UTR inh 66 | PrP 5UTR single inactive
COCCn1c(C)cc(C(=O)CSc2nnc(C)s2)c1C	PrP 5UTR inh 57 (no result: TcdB inh) | PrP 5UTR single 72
Nc1cc(C(=O)OCC(=O)NCCC2=CCCCC2)ccc1Cl	none
CC(=O)OC(C)(C)/C=C/C(=O)[C@](C)(O)[C@H]1[C@H](O)C[C@@]2(C)[C@@H]3CC=C4[C@H](C[C@H](O)C(=O)C4(C)C)[C@]3(C)C(=O)C[C@]12C	PrP 5UTR inh 79.2 (no result: RN4220 kill, ugtP null kill, TcdB inh) | PrP 5UTR single 88.1
COc1ccc(S(=O)(=O)N(C)C[C@@H]2Oc3ccc(NC(=O)Cn4cnnn4)cc3C(=O)N([C@@H](C)CO)C[C@@H]2C)cc1	none (no result: RN4220 kill, PrP 5UTR inh, PfHsp40 rescue, ugtP null kill)
COc1ccc(C(CNC(=O)Cc2cc(OC)c(OC)c(OC)c2)N2CCCC2)cc1 (stereo not drawn)	none (no result: TcdB inh)
O=C1CCCCC1Sc1nnc(-c2ccc3c(c2)OCO3)o1 (stereo not drawn)	PrP 5UTR inh 55.5 | PrP 5UTR single inconclusive
CC(=O)OC(C)(C)/C=C/C(=O)C(C)(O)C1[C@H](O)C[C@@]2(C)C3CC=C4C(CC[C@@H](O)C4(C)C)[C@]3(CO)C(=O)C[C@]12C (stereo partly drawn)	PrP 5UTR inh 80.7 | PrP 5UTR single 90.0
CC(=O)OC(C)(C)/C=C/C(=O)[C@](C)(O)C1[C@H](O)C[C@@]2(C)C3CC=C4C(C=C(O[C@@H]5O[C@H](CO)[C@@H](O)[C@H](O)[C@H]5O)C(=O)C4(C)C)[C@]3(C)C(=O)C[C@]12C (stereo partly drawn)	none (no result: RN4220 kill, ugtP null kill)
Cc1noc(C)c1NC(=O)N(C)C[C@H]1Oc2c(NS(=O)(=O)c3c(C)noc3C)cccc2C(=O)N([C@H](C)CO)C[C@H]1C	none (no result: RN4220 kill, PrP 5UTR inh, PfHsp40 rescue, ugtP null kill)
COCCn1c(C)cc(C(=O)CSc2nnnn2C2CCCC2)c1C	PrP 5UTR inh 64 | PrP 5UTR single 57
O=C(C[C@@H]1C=C[C@H](NS(=O)(=O)c2ccc(F)cc2)[C@H](CO)O1)NCCN1CCCCC1	none (no result: RN4220 kill, PrP 5UTR inh, PfHsp40 rescue, ugtP null kill)
COc1ccc2cnn(Cc3ccccc3)c(=O)c2c1OC	none (no result: TcdB inh)
O=C(C[C@H]1CC[C@H]2[C@@H](COC[C@@H](O)CN2C(=O)C2CC2)O1)NCc1ccncc1	none (no result: RN4220 kill, PrP 5UTR inh, PfHsp40 rescue, ugtP null kill)
COC(=O)C1CCC(=O)N1C(c1ccc(OC)cc1)c1cc(OC)c(OC)c(OC)c1 (stereo not drawn)	PrP 5UTR inh 56 (no result: RN4220 kill, ugtP null kill) | PrP 5UTR single 89
CC(=O)OC1(C)CC(C)C(=O)C(C(O)CC2CC(=O)NC(=O)C2)C1 (stereo not drawn)	PrP 5UTR inh 63 (no result: RN4220 kill, ugtP null kill, TcdB inh) | PrP 5UTR single 96
COc1ccc2c(c1)sc1nc(-c3ccccc3)cn12	PrP 5UTR inh 88.6 (no result: TcdB inh) | PrP 5UTR single 88.8
CCCS(=O)(=O)c1cnc(C2COc3ccccc3O2)nc1N (stereo not drawn)	PrP 5UTR inh 86 | PrP 5UTR single 83
O=C(CSc1nnc(-c2ccncc2)o1)Nc1cc(F)ccc1F	none
COc1cc(C2c3cc4c(cc3C(OC3OC5COC(c6cccs6)OC5C(O)C3O)C3COC(=O)C23)OCO4)cc(OC)c1O (stereo not drawn)	PrP 5UTR inh 71 (no result: RN4220 kill, ugtP null kill) | PrP 5UTR single 61
CN(C)CCCNC(=O)CC(c1ccccc1)c1ccccc1O (stereo not drawn)	PrP 5UTR inh 70.9 (no result: TcdB inh) | PrP 5UTR single inactive

From PubChem BioAssay
